Experiments:
[1] = molecular target: Tyrosine-protein kinase SYK (Homo sapiens) (UniProt P43405); conditions: at 1 µM
[2] = molecular target: T1, Tyrosine-protein kinase Tec (Homo sapiens) (UniProt P42680); conditions: at 0.1 µM
T1 sequence (whole entry): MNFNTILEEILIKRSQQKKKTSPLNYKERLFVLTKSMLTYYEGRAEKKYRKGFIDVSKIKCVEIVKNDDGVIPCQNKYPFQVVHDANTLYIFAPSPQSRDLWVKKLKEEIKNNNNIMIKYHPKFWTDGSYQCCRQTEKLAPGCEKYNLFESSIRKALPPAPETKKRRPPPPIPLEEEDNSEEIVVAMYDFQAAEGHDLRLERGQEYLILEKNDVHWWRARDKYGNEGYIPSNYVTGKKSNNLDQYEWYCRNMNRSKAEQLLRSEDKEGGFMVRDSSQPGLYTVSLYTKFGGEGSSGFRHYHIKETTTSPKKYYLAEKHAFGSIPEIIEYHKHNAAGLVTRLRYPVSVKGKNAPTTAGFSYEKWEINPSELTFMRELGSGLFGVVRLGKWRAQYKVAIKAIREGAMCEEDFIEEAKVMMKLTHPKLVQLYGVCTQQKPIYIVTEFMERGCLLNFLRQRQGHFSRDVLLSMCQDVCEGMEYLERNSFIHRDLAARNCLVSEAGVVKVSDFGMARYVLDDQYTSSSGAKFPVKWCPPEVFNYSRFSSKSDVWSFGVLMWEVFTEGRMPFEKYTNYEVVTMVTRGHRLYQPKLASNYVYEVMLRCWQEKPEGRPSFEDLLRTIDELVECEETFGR

[3] = molecular target: T1, Tyrosine-protein kinase Tec (Homo sapiens); conditions: at 1 µM
[4] = molecular target: Angiopoietin-1 receptor (Homo sapiens) (UniProt Q02763); conditions: at 0.1 µM
[5] = molecular target: Angiopoietin-1 receptor (Homo sapiens) (UniProt Q02763); conditions: at 1 µM
[6] = molecular target: T2, Non-receptor tyrosine-protein kinase TNK1 (Homo sapiens) (UniProt Q13470); conditions: at 0.1 µM
T2 sequence (whole entry): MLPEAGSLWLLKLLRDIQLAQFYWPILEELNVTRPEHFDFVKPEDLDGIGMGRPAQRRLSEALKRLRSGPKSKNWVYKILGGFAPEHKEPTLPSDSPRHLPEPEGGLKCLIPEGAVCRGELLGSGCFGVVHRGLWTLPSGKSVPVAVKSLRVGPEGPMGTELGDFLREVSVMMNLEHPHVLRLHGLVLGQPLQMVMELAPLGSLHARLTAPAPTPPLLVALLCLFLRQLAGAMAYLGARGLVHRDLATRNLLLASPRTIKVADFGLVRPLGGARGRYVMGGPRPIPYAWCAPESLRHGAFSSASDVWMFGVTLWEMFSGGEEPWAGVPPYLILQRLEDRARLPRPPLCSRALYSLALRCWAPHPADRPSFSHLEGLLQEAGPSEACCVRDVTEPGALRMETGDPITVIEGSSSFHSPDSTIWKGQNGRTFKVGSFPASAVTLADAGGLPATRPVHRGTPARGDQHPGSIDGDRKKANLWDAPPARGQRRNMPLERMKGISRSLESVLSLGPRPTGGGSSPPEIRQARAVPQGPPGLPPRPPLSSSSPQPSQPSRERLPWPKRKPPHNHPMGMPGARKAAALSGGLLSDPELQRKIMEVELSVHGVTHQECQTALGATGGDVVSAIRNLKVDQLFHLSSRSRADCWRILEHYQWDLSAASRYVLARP

[7] = molecular target: T2, Non-receptor tyrosine-protein kinase TNK1 (Homo sapiens); conditions: at 1 µM
[8] = molecular target: Activated CDC42 kinase 1 (Homo sapiens) (UniProt Q07912); conditions: at 0.1 µM
[9] = molecular target: Activated CDC42 kinase 1 (Homo sapiens) (UniProt Q07912); conditions: at 1 µM
[10] = molecular target: High affinity nerve growth factor receptor (Homo sapiens) (UniProt P04629); conditions: at 0.1 µM
[11] = molecular target: High affinity nerve growth factor receptor (Homo sapiens) (UniProt P04629); conditions: at 1 µM
[12] = molecular target: BDNF/NT-3 growth factors receptor (Homo sapiens) (UniProt Q16620); conditions: at 0.1 µM
[13] = molecular target: BDNF/NT-3 growth factors receptor (Homo sapiens) (UniProt Q16620); conditions: at 1 µM
[14] = molecular target: NT-3 growth factor receptor (Homo sapiens) (UniProt Q16288); conditions: at 0.1 µM
[15] = molecular target: NT-3 growth factor receptor (Homo sapiens) (UniProt Q16288); conditions: at 1 µM
[16] = molecular target: T3, Tyrosine-protein kinase TXK (Homo sapiens) (UniProt P42681); conditions: at 0.1 µM
T3 sequence (whole entry): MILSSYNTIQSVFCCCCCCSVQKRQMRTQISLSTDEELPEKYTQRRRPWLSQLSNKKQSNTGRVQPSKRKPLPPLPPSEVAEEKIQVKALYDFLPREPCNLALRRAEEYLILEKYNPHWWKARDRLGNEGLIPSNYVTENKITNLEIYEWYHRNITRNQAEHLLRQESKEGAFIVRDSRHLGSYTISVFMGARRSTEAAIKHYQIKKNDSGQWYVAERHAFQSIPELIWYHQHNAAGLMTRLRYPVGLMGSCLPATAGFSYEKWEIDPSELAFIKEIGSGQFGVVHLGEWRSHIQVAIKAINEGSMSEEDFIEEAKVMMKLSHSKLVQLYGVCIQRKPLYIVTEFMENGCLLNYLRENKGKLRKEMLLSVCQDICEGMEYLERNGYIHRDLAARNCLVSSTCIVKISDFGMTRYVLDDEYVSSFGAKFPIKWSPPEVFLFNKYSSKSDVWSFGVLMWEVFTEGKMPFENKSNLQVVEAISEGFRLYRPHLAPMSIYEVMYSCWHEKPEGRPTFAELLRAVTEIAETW

[17] = molecular target: T3, Tyrosine-protein kinase TXK (Homo sapiens); conditions: at 1 µM
[18] = molecular target: Non-receptor tyrosine-protein kinase TYK2 (Homo sapiens) (UniProt P29597); conditions: at 0.1 µM;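 further: each value is a mean of the inhibition readings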
[19] = molecular target: T4, Dual specificity protein kinase TTK (Homo sapiens) (UniProt P33981); conditions: at 1 µM;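 further: reported figures are mean TTK inhibition at 1 µM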
T4 sequence (whole entry): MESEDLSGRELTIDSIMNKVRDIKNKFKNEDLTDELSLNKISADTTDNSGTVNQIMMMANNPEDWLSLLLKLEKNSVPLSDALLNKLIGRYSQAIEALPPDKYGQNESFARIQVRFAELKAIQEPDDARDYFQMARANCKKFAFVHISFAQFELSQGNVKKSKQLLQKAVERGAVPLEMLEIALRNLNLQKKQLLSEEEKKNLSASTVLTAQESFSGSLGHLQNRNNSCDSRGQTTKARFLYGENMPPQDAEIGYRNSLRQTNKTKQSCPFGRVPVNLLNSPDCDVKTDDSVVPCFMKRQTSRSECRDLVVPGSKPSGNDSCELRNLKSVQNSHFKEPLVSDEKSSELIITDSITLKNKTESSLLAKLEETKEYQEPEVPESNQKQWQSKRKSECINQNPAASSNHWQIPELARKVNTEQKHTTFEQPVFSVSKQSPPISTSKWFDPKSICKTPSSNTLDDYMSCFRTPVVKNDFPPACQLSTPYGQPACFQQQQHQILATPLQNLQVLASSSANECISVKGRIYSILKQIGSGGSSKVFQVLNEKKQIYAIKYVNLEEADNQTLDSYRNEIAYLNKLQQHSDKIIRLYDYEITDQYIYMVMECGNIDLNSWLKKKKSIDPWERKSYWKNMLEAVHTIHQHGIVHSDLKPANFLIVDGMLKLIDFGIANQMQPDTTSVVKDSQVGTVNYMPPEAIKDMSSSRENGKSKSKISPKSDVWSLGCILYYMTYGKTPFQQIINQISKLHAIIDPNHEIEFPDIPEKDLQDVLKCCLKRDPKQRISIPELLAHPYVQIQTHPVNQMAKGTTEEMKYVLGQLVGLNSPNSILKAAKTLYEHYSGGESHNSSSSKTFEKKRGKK

[20] = molecular target: T5, Aurora kinase A (Homo sapiens) (UniProt O14965); conditions: at 0.1 µM;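 further: each reported value is a mean percent inhibition of Aurora-A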
T5 sequence (whole entry): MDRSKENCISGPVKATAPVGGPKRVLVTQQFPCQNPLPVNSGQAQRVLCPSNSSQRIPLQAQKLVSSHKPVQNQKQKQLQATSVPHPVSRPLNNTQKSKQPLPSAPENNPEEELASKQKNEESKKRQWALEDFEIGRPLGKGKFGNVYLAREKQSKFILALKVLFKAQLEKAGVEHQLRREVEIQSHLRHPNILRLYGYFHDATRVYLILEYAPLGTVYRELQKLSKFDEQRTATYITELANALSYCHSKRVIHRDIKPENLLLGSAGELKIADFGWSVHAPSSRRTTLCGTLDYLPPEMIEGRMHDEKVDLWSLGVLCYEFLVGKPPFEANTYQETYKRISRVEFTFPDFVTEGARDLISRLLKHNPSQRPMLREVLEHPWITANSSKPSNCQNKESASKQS

Sequence of BDNF/NT-3 growth factors receptor (Homo sapiens) (Q16620 32-822 limits assumed): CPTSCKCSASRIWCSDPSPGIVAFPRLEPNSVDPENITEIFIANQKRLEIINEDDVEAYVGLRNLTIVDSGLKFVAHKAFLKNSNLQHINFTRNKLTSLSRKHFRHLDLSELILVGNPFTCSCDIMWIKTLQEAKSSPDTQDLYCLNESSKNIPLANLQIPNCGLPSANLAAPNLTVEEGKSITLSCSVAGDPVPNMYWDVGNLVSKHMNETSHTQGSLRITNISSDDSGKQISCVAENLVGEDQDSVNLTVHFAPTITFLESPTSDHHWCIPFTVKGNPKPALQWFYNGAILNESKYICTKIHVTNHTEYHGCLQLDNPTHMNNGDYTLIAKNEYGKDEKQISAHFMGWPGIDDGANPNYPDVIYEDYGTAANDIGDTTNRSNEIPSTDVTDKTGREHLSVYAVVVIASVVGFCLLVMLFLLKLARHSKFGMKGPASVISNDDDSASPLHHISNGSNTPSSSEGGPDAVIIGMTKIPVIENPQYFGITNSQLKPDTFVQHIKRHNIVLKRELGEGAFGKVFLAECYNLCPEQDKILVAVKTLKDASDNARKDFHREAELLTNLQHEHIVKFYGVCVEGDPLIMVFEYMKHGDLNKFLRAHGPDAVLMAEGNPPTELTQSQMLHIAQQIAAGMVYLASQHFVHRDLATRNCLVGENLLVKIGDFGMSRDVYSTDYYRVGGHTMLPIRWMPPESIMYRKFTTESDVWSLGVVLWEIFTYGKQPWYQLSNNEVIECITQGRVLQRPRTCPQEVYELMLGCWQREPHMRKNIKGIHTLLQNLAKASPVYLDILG
Sequence of Angiopoietin-1 receptor (Homo sapiens) (Q02763 whole entry): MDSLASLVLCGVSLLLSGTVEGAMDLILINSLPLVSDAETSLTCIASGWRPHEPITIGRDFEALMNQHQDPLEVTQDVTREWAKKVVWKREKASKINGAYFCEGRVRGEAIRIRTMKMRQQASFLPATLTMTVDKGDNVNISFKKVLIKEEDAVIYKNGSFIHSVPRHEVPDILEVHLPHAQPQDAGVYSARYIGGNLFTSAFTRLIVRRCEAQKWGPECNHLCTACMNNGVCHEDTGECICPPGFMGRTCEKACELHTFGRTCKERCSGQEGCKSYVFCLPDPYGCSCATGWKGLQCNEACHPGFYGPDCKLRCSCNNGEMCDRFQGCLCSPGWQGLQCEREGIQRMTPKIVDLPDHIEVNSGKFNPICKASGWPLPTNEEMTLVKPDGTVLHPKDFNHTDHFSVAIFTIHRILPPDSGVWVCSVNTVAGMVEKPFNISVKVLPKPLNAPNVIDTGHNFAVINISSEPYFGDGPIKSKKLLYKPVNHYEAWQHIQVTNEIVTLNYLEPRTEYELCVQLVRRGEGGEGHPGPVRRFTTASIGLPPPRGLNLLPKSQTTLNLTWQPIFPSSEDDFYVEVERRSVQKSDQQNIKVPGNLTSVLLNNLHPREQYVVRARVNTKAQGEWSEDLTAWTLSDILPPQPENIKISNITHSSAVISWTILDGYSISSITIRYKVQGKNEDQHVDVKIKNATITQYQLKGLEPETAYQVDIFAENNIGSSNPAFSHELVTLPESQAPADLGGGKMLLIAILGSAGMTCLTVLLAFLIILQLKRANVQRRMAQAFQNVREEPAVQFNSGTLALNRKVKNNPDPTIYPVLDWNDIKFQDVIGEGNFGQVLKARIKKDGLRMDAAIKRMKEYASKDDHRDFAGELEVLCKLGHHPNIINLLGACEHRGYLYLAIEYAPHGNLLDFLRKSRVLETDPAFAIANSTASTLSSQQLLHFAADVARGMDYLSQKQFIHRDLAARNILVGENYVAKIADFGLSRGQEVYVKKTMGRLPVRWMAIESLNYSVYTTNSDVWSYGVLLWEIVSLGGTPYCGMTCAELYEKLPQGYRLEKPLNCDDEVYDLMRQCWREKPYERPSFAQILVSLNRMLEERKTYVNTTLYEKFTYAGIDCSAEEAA
Sequence of Activated CDC42 kinase 1 (Homo sapiens) (Q07912 whole entry, looked up): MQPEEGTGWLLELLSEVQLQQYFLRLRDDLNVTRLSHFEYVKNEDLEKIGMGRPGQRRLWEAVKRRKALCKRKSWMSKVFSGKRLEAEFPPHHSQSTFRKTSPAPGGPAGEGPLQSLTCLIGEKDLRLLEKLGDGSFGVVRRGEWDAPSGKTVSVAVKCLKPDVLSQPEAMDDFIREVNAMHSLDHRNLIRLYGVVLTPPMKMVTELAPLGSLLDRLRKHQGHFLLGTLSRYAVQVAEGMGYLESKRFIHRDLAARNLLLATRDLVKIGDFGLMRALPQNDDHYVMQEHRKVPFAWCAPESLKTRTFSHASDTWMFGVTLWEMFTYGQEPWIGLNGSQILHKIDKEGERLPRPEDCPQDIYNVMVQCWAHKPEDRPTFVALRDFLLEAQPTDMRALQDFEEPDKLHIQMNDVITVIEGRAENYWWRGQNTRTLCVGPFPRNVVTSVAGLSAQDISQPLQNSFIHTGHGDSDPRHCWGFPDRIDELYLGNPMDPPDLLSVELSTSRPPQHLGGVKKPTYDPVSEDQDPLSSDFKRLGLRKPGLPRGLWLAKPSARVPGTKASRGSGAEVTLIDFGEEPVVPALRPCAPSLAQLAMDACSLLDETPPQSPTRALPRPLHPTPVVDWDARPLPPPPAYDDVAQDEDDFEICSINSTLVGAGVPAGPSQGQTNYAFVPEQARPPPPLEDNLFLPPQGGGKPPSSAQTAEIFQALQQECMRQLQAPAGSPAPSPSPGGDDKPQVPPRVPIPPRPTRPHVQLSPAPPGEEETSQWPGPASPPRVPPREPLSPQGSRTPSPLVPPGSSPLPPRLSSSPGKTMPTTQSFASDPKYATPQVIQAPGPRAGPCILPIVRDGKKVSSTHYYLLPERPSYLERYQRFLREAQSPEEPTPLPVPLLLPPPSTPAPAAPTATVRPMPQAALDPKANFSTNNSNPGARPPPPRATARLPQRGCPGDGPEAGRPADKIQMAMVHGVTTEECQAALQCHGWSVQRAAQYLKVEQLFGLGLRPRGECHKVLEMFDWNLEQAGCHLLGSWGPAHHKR
Sequence of Non-receptor tyrosine-protein kinase TYK2 (Homo sapiens) (P29597 whole entry): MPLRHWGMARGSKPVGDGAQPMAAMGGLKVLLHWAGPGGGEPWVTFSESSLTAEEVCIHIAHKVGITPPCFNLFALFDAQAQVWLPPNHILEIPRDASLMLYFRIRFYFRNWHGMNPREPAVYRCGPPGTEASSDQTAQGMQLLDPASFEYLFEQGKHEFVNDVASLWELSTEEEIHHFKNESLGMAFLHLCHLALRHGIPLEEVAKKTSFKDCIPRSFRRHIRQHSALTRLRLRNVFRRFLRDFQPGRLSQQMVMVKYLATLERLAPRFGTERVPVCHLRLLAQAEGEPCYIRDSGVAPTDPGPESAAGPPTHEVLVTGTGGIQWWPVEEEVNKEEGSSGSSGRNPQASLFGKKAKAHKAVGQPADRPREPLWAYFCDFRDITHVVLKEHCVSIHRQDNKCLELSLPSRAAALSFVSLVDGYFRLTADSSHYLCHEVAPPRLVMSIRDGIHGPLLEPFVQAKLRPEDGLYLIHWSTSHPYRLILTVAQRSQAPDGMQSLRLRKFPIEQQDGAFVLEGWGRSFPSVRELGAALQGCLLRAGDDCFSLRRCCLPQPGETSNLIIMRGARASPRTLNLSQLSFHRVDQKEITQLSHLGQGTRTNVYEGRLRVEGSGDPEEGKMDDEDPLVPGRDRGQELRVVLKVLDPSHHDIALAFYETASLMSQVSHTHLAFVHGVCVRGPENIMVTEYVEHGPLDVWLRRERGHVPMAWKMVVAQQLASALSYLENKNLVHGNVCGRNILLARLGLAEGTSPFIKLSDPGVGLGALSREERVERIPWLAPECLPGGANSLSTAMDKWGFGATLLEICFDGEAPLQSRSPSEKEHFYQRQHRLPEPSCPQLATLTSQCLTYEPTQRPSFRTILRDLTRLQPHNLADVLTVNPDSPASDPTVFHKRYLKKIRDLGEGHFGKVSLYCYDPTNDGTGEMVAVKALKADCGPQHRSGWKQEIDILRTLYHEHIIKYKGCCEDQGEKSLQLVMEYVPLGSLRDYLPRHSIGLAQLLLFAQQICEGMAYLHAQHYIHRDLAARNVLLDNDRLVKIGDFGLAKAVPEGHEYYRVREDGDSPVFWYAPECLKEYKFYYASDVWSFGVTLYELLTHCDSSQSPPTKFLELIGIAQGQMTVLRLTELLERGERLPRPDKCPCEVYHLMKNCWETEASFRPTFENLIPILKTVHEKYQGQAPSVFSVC
Sequence of High affinity nerve growth factor receptor (Homo sapiens) (P04629 33-796 limits assumed): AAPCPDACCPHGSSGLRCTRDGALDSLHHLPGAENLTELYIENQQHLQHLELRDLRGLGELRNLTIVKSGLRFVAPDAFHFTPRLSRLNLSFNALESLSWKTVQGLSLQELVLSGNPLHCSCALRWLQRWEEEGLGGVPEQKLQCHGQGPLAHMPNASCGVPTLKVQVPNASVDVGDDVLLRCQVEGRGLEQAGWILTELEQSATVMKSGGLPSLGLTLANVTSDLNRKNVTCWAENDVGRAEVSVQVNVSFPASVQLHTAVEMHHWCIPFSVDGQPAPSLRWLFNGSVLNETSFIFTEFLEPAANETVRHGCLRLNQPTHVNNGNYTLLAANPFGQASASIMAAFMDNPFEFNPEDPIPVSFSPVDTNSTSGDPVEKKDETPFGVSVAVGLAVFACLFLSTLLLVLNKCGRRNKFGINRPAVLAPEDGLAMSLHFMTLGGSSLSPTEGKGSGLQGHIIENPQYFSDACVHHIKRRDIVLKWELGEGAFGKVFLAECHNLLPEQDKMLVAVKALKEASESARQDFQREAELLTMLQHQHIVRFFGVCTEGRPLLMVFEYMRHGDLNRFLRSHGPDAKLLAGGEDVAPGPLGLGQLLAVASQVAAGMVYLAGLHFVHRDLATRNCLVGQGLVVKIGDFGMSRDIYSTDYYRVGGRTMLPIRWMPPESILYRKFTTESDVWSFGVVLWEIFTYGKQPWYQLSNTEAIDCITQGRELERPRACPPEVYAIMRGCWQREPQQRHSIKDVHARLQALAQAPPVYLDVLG

| Structure (SMILES) | inhibition [1] [%] | inhibition [2] [%] | inhibition [3] [%] | inhibition [4] [%] | inhibition [5] [%] | inhibition [6] [%] | inhibition [7] [%] | inhibition [8] [%] | inhibition [9] [%] | inhibition [10] [%] | inhibition [11] [%] | inhibition [12] [%] | inhibition [13] [%] | inhibition [14] [%] | inhibition [15] [%] | inhibition [16] [%] | inhibition [17] [%] | inhibition [18] [%] | inhibition [19] [%] | inhibition [20] [%] |
| --- | --- | --- | --- | --- | --- | --- | --- | --- | --- | --- | --- | --- | --- | --- | --- | --- | --- | --- | --- | --- |
| NS(=O)(=O)c1ccc(Nc2cc(-c3cccc(O)c3)n[nH]2)cc1 | -0.51 | 5.22 | 5.56 | 4.05 | 3.13 | 4.11 | 7.43 | 1.36 | 2.01 | 4.76 | 10.5 | 5.48 | 12.6 | 5.55 | 14.4 | 2.77 | 2.95 | -9.08 | 0.24 | 3.17 |
| CN(C)c1cc2c(Nc3ccc4c(cnn4Cc4ccccc4)c3)ncnc2cn1 | 0.09 | 3.97 | 9.92 | 2.74 | 5.29 | 3.66 | 14.7 | 0.72 | 1.68 | 1.75 | 1.97 | 1.16 | 0.6 | 2.13 | 1.66 | 3.19 | 4.31 | -2.71 | 6.41 | -1.73 |
| C[C@@H](Oc1cc(-n2cnc3ccc(OC[C@@H](O)CO)cc32)sc1C(N)=O)c1ccccc1Cl | 0.64 | -0.35 | -0.09 | 2.55 | 14.6 | -0.47 | 18.2 | -0.26 | 2.04 | 0.33 | 3.73 | 1.11 | 14.7 | 3.59 | 29.4 | 0.37 | 3.1 | 3.13 | 1.94 | -0.94 |
